# About 7,900 targets were measured; listed, in parts, are those with a hit and a random draw of the rest. About 0.6% of all pairs of compound and target were hits. Unmarked numbers belong to inactive results.
# How the values were obtained:
# Assay in all cases: log2 fold change, soluble protein after heating vs DMSO (PISA); higher = thermal stabilisation; K562 cells, 10 uM, 30 min; active = over 0.2 and 3.5 SD of the protein, either way, in both replicates (recomputed)
# bafetinib = compound: Cc1ccc(NC(=O)c2ccc(CN3CC[C@H](N(C)C)C3)c(C(F)(F)F)c2)cc1Nc1nccc(-c2cncnc2)n1 [bafetinib]
# Outline: (§1)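 Quantification of soluble protein used TMTpro 16plex LC-MS/MS, with channel sums equalised. Samples were the supernatant after 21,000xg for 90 min of pooled aliquots from K562 cells (2×10^6 cells/mL) treated with 10 μM compound for 30 min, heated for 3 min over 48°C-58°C, and extracted in PBS with 0.5% NP-40 at 4°C. Values, from duplicates, describe thermal stability against control samples on a log2 fold-change scale.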
# [1] = compound: Cc1cccc(CC(=O)N2CCc3c2ccc(-c2cn(C)c4ncnc(N)c24)c3F)n1
# Outline: as §1
# nilotinib = compound: Cc1cn(-c2cc(NC(=O)c3ccc(C)c(Nc4nccc(-c5cccnc5)n4)c3)cc(C(F)(F)F)c2)cn1 [nilotinib]
# Outline: as §1
# [2] = compound: Cc1nc(Nc2n[nH]c3c2CN(C(=O)N[C@H](CN(C)C)c2ccccc2)C3(C)C)c2sccc2n1
# Outline: as §1
# dasatinib = compound: Cc1nc(Nc2ncc(C(=O)Nc3c(C)cccc3Cl)s2)cc(N2CCN(CCO)CC2)n1 [dasatinib]
# Outline: as §1
# [3] = compound: Cc1ncc(-c2ccnc(Nc3ccc(S(C)(=O)=O)cc3)n2)n1C(C)C
# Outline: as §1
# [4] = compound: Cn1cc(-c2ccc3c(c2)CCN3C(=O)Cc2cccc(C(F)(F)F)c2)c2c(N)ncnc21
# Outline: as §1
# [5] = compound: Cn1cc(-c2ccc3nnc(C(F)(F)c4ccc5ncccc5c4)n3n2)cn1
# Outline: as §1
# tipifarnib = compound: Cn1cncc1[C@@](N)(c1ccc(Cl)cc1)c1ccc2c(c1)c(-c1cccc(Cl)c1)cc(=O)n2C [tipifarnib]
# Outline: as §1
# mubritinib = compound: FC(F)(F)c1ccc(/C=C/c2nc(COc3ccc(CCCCn4ccnn4)cc3)co2)cc1 [mubritinib]
# Outline: as §1
# Sequence of UniProt P53370 (P53370 whole entry, looked up): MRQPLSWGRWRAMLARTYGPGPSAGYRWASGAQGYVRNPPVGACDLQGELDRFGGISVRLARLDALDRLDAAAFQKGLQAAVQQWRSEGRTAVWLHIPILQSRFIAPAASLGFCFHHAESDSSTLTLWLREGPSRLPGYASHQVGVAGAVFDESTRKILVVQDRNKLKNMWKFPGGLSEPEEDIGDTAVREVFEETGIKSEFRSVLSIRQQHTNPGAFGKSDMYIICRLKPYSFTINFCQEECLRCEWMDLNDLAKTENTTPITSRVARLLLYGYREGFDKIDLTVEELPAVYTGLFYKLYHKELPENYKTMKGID
# Sequence of UniProt Q13469 (Q13469 whole entry, looked up): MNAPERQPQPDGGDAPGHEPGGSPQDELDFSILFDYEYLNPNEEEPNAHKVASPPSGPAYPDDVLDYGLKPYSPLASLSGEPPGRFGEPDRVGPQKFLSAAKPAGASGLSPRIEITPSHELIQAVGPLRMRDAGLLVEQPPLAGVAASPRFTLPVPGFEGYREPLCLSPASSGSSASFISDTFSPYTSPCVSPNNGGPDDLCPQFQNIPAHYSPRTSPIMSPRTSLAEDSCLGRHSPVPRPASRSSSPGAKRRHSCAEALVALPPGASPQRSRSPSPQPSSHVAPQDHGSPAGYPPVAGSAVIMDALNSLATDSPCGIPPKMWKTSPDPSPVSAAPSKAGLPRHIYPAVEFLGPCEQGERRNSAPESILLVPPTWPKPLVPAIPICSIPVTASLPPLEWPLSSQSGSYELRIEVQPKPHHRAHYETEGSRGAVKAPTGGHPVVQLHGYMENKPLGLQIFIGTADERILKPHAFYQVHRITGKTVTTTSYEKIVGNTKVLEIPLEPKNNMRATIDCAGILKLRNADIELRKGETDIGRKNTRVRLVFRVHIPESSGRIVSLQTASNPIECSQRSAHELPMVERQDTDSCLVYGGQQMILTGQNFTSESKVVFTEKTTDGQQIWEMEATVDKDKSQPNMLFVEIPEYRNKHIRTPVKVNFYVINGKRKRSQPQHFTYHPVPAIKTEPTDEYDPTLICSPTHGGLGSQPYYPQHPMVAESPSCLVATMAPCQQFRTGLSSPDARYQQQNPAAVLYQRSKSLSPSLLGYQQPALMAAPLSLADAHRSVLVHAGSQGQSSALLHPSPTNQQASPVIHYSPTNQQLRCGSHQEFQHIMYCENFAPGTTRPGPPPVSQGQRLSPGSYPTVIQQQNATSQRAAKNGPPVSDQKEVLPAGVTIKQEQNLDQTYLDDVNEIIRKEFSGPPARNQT
# Sequence of UniProt Q9BSU3 (Q9BSU3 whole entry, looked up): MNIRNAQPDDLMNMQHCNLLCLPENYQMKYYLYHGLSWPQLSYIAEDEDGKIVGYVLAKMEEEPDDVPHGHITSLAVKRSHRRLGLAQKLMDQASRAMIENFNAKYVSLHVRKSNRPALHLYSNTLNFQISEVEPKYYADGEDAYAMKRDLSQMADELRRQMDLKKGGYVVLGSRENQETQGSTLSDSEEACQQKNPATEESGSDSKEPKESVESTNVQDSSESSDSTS
# Sequence of UniProt Q12769 (Q12769 whole entry, looked up): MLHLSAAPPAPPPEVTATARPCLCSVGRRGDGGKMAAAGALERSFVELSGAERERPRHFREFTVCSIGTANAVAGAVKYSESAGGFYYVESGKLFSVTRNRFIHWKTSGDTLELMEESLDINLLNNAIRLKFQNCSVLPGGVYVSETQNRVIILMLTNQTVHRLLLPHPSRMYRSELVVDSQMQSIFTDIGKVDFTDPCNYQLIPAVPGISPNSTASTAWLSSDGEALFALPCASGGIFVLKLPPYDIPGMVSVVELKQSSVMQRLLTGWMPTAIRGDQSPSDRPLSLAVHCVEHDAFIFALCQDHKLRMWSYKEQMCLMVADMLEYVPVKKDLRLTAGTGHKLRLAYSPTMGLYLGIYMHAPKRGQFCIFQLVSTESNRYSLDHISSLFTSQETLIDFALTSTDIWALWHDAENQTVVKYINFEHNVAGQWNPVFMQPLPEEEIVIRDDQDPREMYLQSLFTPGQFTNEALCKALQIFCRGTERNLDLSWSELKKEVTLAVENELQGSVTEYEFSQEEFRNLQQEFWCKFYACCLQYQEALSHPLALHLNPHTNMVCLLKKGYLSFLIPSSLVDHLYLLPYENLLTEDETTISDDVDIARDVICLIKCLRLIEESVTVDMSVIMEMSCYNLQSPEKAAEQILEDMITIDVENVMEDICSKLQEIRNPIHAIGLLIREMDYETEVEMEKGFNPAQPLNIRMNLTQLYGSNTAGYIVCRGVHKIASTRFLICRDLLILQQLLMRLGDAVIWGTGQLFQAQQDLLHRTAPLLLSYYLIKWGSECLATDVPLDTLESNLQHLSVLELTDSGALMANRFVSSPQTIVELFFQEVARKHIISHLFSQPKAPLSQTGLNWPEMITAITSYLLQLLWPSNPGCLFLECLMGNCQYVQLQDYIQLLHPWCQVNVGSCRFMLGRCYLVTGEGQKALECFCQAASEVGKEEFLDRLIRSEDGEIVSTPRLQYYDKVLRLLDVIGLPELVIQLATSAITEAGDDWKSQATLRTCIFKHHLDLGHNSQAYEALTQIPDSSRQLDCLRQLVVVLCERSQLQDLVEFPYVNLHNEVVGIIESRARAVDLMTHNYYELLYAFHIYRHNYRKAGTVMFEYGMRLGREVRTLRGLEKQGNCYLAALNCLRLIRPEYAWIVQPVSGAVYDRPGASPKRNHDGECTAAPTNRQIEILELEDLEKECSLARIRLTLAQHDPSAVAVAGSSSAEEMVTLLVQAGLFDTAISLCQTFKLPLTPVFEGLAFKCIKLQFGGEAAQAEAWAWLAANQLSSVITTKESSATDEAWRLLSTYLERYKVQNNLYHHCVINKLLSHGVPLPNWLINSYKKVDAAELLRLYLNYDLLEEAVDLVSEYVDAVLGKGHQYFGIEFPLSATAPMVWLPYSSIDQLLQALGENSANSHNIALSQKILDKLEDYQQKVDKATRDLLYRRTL
# Sequence of UniProt Q99549 (Q99549 whole entry, looked up): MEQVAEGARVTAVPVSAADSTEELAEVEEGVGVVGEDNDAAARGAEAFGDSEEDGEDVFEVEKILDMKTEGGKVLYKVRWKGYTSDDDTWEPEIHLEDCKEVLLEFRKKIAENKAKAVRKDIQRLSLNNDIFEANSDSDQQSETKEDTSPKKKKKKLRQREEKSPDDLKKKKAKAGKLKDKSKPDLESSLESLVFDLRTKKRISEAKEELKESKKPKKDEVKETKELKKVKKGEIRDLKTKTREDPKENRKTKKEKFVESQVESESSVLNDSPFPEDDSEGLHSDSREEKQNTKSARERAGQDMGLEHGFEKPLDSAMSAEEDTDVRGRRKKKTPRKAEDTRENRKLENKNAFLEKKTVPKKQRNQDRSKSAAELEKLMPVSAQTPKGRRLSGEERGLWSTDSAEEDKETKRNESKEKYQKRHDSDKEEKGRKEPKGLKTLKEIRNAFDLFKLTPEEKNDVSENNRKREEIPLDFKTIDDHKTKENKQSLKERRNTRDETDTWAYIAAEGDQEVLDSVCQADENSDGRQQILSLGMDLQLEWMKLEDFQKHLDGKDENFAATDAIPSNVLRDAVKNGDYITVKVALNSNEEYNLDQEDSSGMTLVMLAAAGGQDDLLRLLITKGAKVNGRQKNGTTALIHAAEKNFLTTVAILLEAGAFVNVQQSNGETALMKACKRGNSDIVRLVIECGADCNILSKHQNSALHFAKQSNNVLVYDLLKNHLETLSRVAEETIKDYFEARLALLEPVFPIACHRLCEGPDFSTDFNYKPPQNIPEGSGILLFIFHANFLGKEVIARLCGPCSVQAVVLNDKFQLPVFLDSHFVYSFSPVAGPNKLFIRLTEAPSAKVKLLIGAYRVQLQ
# Sequence of MTHFD1, A0A384N5Y3 (A0A384N5Y3 whole entry, looked up): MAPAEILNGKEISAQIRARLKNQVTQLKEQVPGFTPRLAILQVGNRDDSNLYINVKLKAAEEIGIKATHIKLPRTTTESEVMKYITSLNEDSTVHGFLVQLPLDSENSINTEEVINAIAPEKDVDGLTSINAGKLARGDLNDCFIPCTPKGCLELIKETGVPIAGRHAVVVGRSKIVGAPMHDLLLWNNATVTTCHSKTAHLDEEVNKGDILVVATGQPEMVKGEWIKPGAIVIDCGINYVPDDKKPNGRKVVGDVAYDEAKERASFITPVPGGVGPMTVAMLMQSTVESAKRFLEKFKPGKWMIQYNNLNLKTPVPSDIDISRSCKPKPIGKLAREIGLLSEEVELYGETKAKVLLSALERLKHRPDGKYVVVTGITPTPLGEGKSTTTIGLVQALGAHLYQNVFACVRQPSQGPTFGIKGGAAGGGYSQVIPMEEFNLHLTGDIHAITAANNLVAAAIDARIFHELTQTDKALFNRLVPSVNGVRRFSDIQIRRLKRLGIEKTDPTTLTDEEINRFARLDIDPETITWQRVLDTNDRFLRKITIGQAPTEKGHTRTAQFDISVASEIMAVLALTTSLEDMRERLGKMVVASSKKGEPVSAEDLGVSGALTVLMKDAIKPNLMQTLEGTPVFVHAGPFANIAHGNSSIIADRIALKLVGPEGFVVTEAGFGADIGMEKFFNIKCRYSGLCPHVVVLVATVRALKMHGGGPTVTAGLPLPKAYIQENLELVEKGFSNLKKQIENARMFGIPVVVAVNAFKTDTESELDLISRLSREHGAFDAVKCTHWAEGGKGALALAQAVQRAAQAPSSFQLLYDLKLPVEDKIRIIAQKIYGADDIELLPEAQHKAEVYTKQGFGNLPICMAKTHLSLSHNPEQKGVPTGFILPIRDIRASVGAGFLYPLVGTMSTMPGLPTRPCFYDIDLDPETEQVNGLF
# Sequence of UniProt Q9BT67 (Q9BT67 whole entry, looked up): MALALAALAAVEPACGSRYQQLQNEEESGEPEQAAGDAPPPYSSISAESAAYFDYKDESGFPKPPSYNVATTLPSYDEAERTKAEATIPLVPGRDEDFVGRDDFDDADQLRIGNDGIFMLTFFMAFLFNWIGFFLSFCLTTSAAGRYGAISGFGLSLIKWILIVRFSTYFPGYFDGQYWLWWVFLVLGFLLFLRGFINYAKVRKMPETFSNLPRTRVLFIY
# Sequence of UniProt B2RBV5 (B2RBV5 whole entry, looked up): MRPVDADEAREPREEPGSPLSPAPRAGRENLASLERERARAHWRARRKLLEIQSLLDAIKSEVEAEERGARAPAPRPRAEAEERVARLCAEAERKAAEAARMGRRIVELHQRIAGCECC
Target,log2 fold change (bafetinib),log2 fold change [1],log2 fold change (nilotinib),log2 fold change [2],log2 fold change (dasatinib),log2 fold change [3],log2 fold change [4],log2 fold change [5],log2 fold change (tipifarnib),log2 fold change (mubritinib)
NOP2 isoform 4 (UniProt P46087),0.274,-0.065,0.111,0.066,0.344,0.096,-0.568,-0.319,0.214,-0.304
NUP160 (UniProt Q12769),-0.127,0.043,-0.078,-0.136,-0.045,-0.06,-0.025,-0.034,-0.042,-0.042
OAT (UniProt P04181),-0.038,-0.018,0.036,-0.021,-0.109,-0.073,0.026,0.061,-0.004,0.002
MRPS16 (UniProt Q9Y3D3),0.192,0.151,-0.187,0.009,,-0.053,0.049,0.092,-0.094,0.16
NELFCD (UniProt Q8IXH7),0.116,-0.111,-0.233,-0.003,-0.158,0.064,0.061,,0.035,
NDFIP1 (UniProt Q9BT67),-0.137,-0.08,-0.214,0.354,0.039,0.225,-0.038,-0.072,,-0.024
NUMA1 (UniProt Q14980),0.121,0.005,0.031,-0.22,0.019,-0.013,-0.194,-0.031,0.086,-0.043
NR2C2AP isoform 2 (UniProt Q86WQ0),0.037,0.03,-0.072,0.003,-0.095,-0.008,0.028,-0.016,0.007,0.072
NANS (UniProt Q9NR45),0.04,0.05,0.069,-0.007,-0.018,-0.018,0.05,-0.017,-0.067,-0.023
"MTHFD1, A0A384N5Y3",0.099,-0.055,0.239,-0.099,-0.153,-0.031,0.087,-0.008,-0.146,0.107
NFATC2 (UniProt Q13469),0.006,0.066,-0.135,-0.341,-0.213,-0.445 (active),-0.025,-0.075,-0.029,-0.124
OGFOD2 (UniProt Q6N063),0.009,0.171,0.004,-0.007,-0.04,-0.023,-0.011,0.132,,0.092
MSTO1 (UniProt Q9BUK6),-0.03,0.028,-0.057,0.033,-0.174,-0.005,0.064,0.037,-0.096,0.011
NECTIN2 isoform 2 (UniProt Q92692),-0.64,0.145,0.129,-0.016,0.001,0.006,,-0.129,,-0.049
MLST8 (UniProt Q9BVC4),0.005,,-0.125,0.085,-0.152,-0.059,0.028,,-0.109,0.1
NOS1AP (UniProt O75052),-0.052,,,,,,0.067,-0.179,-0.037,0.165
MSANTD2 (UniProt Q6P1R3),,,,,-0.042,,,,,
NIPSNAP2 (UniProt C9J7B1),-0.045,,,,,,,,,0.173
MXRA7 isoform 3 (UniProt P84157),,,,,,,,-0.078,0.011,
NUDT6 (UniProt P53370),,,-0.1,0.083,-0.005,0.08,0.426,0.05,-0.022,-0.049
MRPS21 (UniProt P82921),0.382,,-0.347,0.137,-0.284,-0.002,0.036,0.017,-0.028,0.277
NUDT7 (UniProt P0C024),0.418,-0.122,0.093,0.006,,-0.03,,0.027,,
OAF (UniProt Q86UD1),,,,,,,,0.199,,-0.104
OSBPL3 (UniProt Q9H4L5),,,0.316,0.114,0.447,-0.213,-0.081,-0.173,-0.17,
NASP isoform 2 (UniProt P49321),,,,,,,,,,-0.347
NA (UniProt B2RBV5),-0.005,-0.084,-0.433,0.828 (active),,-0.195,,,0.075,0.04
"NA, A0A1W2PSA9",,0.022,,,0.289,,0.218,-0.118,,

Target,log2 fold change (bafetinib),log2 fold change [1],log2 fold change (nilotinib),log2 fold change [2],log2 fold change (dasatinib),log2 fold change [3],log2 fold change [4],log2 fold change [5],log2 fold change (tipifarnib),log2 fold change (mubritinib)
MT-ND1 (UniProt P03886),-0.199,,0.102,-0.079,-0.149,-0.061,0.066,-0.036,0.633 (active),0.114
NKTR (UniProt P30414),1.06,,,,,,,,0.163,0.167
OSBPL2 (UniProt Q9H1P3),,,,,,,0.37,,-0.009,0.465
OVCA2 (UniProt Q8WZ82),0.171,0.039,0.026,-0.326,,-0.163,,-0.003,-0.059,-0.231
MLH1 (UniProt P40692),-0.063,0.035,,,-0.212,,0.005,,0.047,-0.073
OXR1 isoform 2 (UniProt Q8N573),,-0.009,-0.028,-0.002,0,-0.094,0.15,0.099,-0.019,
NEK3 (UniProt P51956),,-0.246,-0.026,-0.173,-0.055,-0.037,0.101,-0.002,-0.088,-0.076
NAA11 (UniProt Q9BSU3),0,,-0.093,0.015,0.059,-0.003,0.102,0.176,0.011,-0.081
NA (UniProt J3KR12),0.338,,0.208,-0.221,,-0.196,,-0.112,,0.16
NME7 (UniProt Q9Y5B8),-0.14,0.071,,,-0.245,,-0.044,0.009,-0.001,-0.279
NRGN (UniProt Q92686),-0.199,-0.581,0.004,-0.199,,-0.088,,0.074,-0.055,
NCK1 (UniProt P16333),0.062,,-0.069,-0.421,-0.138,0.046,-0.086,-0.044,0.008,-0.058
MYSM1 (UniProt Q5VVJ2),-0.138,,,,,,,0.18,,
PAFAH2 (UniProt Q99487),-0.083,,,,-0.146,,0.079,0.029,0.611 (active),
NPC1L1 (UniProt Q9UHC9),-0.05,,0.659,0.52,-0.117,-0.384 (active),0.012,,0.094,0.008
NCOA5 (UniProt Q9HCD5),,-0.04,-0.428,-0.92 (active),-0.043,0.218,,-0.203,0.164,
NA isoform 3 (UniProt Q4G0T1),-0.198,,-0.021,-0.009,-0.093,0.01,-0.065,0.059,-0.066,-0.066
MORC2 (UniProt Q9Y6X9),-0.036,,,,,,,,0.018,0.126
NDUFB1 (UniProt O75438),-0.116,0.028,0.095,0.009,,-0.028,0.004,,0.038,0.022
NEU3 isoform 2 (UniProt Q9UQ49),,,,,,,,,0.044,
MPHOSPH8 isoform 2 (UniProt Q99549),,,,,-0.025,,-0.019,-0.116,0.01,0.031
NOLC1 isoform 3 (UniProt Q14978),,,,,,,-0.015,,,
MRPS26 (UniProt Q9BYN8),0.275,-0.003,,,-0.031,,0.007,0.135,-0.142,0.088
MRM2 (UniProt Q9UI43),,,-0.069,-0.049,-0.381,0.043,0.164,,-0.011,
MITF (UniProt O75030),,0.001,-0.071,-0.07,,-0.047,,,,0.084
NAT14 (UniProt Q8WUY8),-0.071,,0.003,-0.052,-0.066,0,-0.06,-0.209,0.054,0.118
